# Screening results: PubChem, National Center for Advancing Translational Sciences (NCATS)
# HT1080 IDH1KD tx = HT-1080 IDH1 knockdown cell toxicity (counter line). HT-1080 IDH1 knockdown viability, ATP luminescence, 48 h. Potency, µM (doses to about 46.1 µM), for the others: at the top dose activity, negative = toxicity, hits mostly cytotoxic. 2% of 360,000 active. AID 686971;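 note: 0% = DMSO wells and -100% = cell-free medium wells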
#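 Viability of IDH1-knockdown HT-1080 fibrosarcoma cells was assessed by CellTiter-Glo after 48 h at 37 °C with titrated compound; concentration-effect curves were classified by fit quality and response size.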
# HT1080-NT tox = kills 2HG-producing HT-1080-NT fibrosarcoma cells | HT-1080-NT fibrosarcoma viability, CellTiter-Glo ATP luminescence, 48 h | Potency, µM (top dose mostly 46.1 µM), inactives show at the top dose activity, negative = less viability, usual class: cytotoxic | 1.6% of 360,000 active | AID 686970;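 note: NT is the 2HG producing partner of a matched IDH1 knockdown line; 0% = DMSO-treated cells and -100% = media-only wells without cells; nearly all actives have a fitted effect of over 55% in size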
#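 Luminescent CellTiter-Glo readout after 48 hours of compound exposure at 37 degrees C defined viability of HT-1080-NT cells. Activity was normalized to DMSO wells and cell-free media wells; concentration-response curves were fitted and assigned curve classes.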
# KB-3-1 cytotox = kills parental KB-3-1 adenocarcinoma cells; Potency, µM (titrated, usually from 46.1 µM), most hits filed as cytotoxic; 1.4% of 400,000 active; KB-3-1 viability, CellTiter-Glo ATP luminescence, 72 h; note: % is set by controls: 0 for no effect and ±100 for the full control effect; nearly all actives have a fitted effect of over 60% in size
#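 Parental KB-3-1 adenocarcinoma cells in phenol-red-free DMEM with 10% FBS were pin-treated with compounds at several concentrations, incubated 72 h at 37 °C, and viability read by CellTiter-Glo luminescence; concentration-effect curves were fitted after normalization.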
# S2 tox = cell viability loss in ATXN counter-screen | S2 cells (HEK-293 line with an ATXN2-luciferase reporter) viability, CellTiter-Fluor protease fluorescence, 24 h | Potency, µM (series often up to 56.7 µM), most hits filed as cytotoxic | 0.49% of 400,000 active; note: nearly all actives have a fitted effect of over 40% in size
# ATXN2 expr inh = reduces ATXN2 reporter expression in HEK-293 cells | HEK-293 ATXN2-luciferase reporter, luminescence, 24 h | Potency, µM (doses to about 57 µM), inactives show top-dose activity change, negative = inhibition, hits mostly inhibitors | 0.72% of 360,000 active; note: % is set by controls: 0 for no effect and ±100 for the full control effect; nearly all actives have a fitted effect of over 55% in size
#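 ATXN2-luciferase reporter cells (luciferase flanked by upstream and downstream ATXN2 gene portions) were treated 24 h at 37 °C with compounds at up to 57 uM. SteadyGlo luminescence gave expression; GF-AFC fluorescence gave viability.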
# KB-V1 cytotox = kills drug-selected multidrug resistant KB-V1 cells; Potency, µM (titrated, usually from 46.1 µM), usual class: cytotoxic; 3.4% of 400,000 active; KB-V1 MDR cells viability, CellTiter-Glo, 72 h; AID 1347076; note: % is set by controls: 0 for no effect and ±100 for the full control effect; nearly all actives have a fitted effect of over 60% in size
#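 In this primary screen, KB-V1 cells overexpressing P-gp are incubated with library compounds (lowest to highest concentration) for 72 h at 37 degrees C before a luminescent ATP viability read.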
# Active calls of the source: *; i = inactive; ? = inconclusive; · = no result shown; [ ] = another dose, or the depositor's remark. In the library only some 6.2% were active in any assay of this set; here they are far more common. Calls come from the whole dose curve; as a rule, active = well fitted curve in the direction sought with a large enough effect; inconclusive = small, poorly fitted or top-dose-only effect, or another doubt; inactive = no such curve, though single readings can be large; an effect the other way counts as inactive or inconclusive. Potency is the fitted concentration of half-maximal effect.
SMILES,HT1080 IDH1KD tx,HT1080-NT tox,KB-3-1 cytotox,S2 tox,ATXN2 expr inh,KB-V1 cytotox
Cc1cc(N/N=C/c2ccncc2)nc2ccccc12,-4.1%,7.4%,?,i,·,6.51µM*
CCOc1ccc(NS(=O)(=O)c2ccc(-c3cnc(C4CC4)o3)cc2)cc1,?,?,?,i,·,16.4µM*
CCOc1ccc(NC(=O)Cn2cnc3nc4c(cc3c2=O)CCCC4)cc1,·,·,i,i,11.8%,i
COc1cc(OC)nc(C(NC(=O)C2CCN(Cc3ccc(Oc4ccccc4)cc3)CC2)c2ccccc2C)n1 (centres undefined),?,16.4µM*,i,?,0.0%,i
CCSc1nc(N)nc2c1ncn2C1OC(CO)C(O)C1O (centres undefined),-4.1%,-1.2%,i,i,-0.3%,i
CCOc1ccccc1NC(=O)Cn1nc(N2CCN(c3ccccc3)CC2)ccc1=O,·,·,i,i,-37.8%,i
CCN(CC)CCn1c(=S)[nH]c2cc(Cl)ccc2c1=O,?,17.8µM*,i,i,-20.9%,i
COc1ccc(C)cc1Nc1cc(C)nc2nc(C)nn12,-24.0%,-21.5%,8.2µM*,i,5.1%,?
O=C(OCc1cc(=O)n2cc(Br)ccc2n1)C1COc2ccccc2O1 (centres undefined),9.7%,2.0%,i,i,0.0%,i
COC(=O)C[C@H]1N(S(=O)(=O)c2ccc(C)cc2)C(C(C)C)CC1(C(=O)OC)C(=O)OC (some centres undefined),6.0%,-0.6%,i,·,·,?
Cc1ccsc1C(=O)NNC(=O)c1cccc(S(=O)(=O)N2CCCC2)c1,19.7%,0.6%,i,i,-3.9%,i
CC(=O)Nc1cc(C(=O)N2CCSCC2)cc2ncn(CCc3ccccn3)c12,·,·,·,i,·,·
Cc1nc(Sc2nnnn2C)c2c3c(sc2n1)CCC3,5.17µM*,3.26µM*,3.26µM*,i,19.7%,6.51µM*
O=C(CSCCc1ccccn1)Nc1ccccn1,-5.1%,2.8%,?,i,0.9%,i
NS(=O)(=O)c1ccc(CCNc2nn3c(-c4cccc(OC(F)(F)F)c4)cnc3s2)cc1,8.2µM*,8.2µM*,?,?,25.1µM*,i
CCn1c(-c2ccc(Cl)cc2)n[nH]c1=S,?,?,?,i,0.3%,10.3µM*
CC(C)[C@H](N)C(=O)N[C@H]1CCC2C3CC=C4C[C@@H](O)CC[C@]4(C)C3CC[C@@]21C (some centres undefined),?,18.4µM*,i,?,·,i
CC1(C)C[C@H]2C3=CCC4[C@@]5(C)CC[C@H](O[C@@H]6O[C@H](C(=O)O)[C@@H](O)[C@H](O)[C@H]6O)[C@@](C)(CO)C5CC[C@@]4(C)[C@]3(C)C[C@H](O)[C@@]2(CO)[C@@H](O)[C@@H]1O (some centres undefined),13.3%,10.3%,i,i,15.9%,i
N#Cc1ccc(-c2csc(NNC(=O)c3ccccc3)n2)cc1,10.3µM*,-4.2%,i,i,-21.2%,i
c1cnc(N2CCN(c3ncc4c(n3)CCNC4)CC2)nc1,·,·,i,i,10.7%,i
COc1ccc(-c2nc(NC(C)=O)sc2-c2ccccc2)cc1,?,?,i,i,·,i
COc1ccccc1CNc1nc(Nc2cccc(-c3cnco3)c2)c2sccc2n1,·,·,?,20µM*,0.0%,i
CCSc1ccccc1C(=O)Nc1nc2ccccc2c(=O)[nH]1,?,-13.8%,i,·,-2.1%[11.3 µM],18.4µM*
COc1ccc2[nH]c3c4c(ccc3c2c1)C(=O)C=CC4=O,16.4µM*,13µM*,9.2µM*,6.31µM*,3.55µM*,i
COC(=O)c1cc2sccc2n1CC(=O)N1CCCc2ccccc21,-3.4%,6.6%,i,?,1.5%,i
SMILES,HT1080 IDH1KD tx,HT1080-NT tox,KB-3-1 cytotox,S2 tox,ATXN2 expr inh,KB-V1 cytotox
O=C(c1cc(-c2cccs2)nn1-c1ccccc1)N1CCN(S(=O)(=O)c2ccccc2)CC1,0.1%,-2.9%,i,i,-25.2%,16.4µM*
CC(C)CN(C(=O)C1CCCC1)C1CCS(=O)(=O)C1 (centres undefined),5.6%,-3.9%,?,i,-0.6%,i
Cc1ccc(OCCN2CCN(C(=O)CCC(=O)Nc3nnc(CC(C)C)s3)CC2)cc1,9.2µM*,?,?,i,-17.2%,8.2µM*
O=C1[C@H](Cc2ccccc2)NCC=CC[C@H](c2ccc(Cl)cc2)N1Cc1ccc(Cl)cc1,?,?,?,31.6µM*,?,?
COc1ccc(N(CC(=O)NCCSCc2ccccc2C)S(=O)(=O)c2ccccc2)cc1,?,?,?,i,-17.8%,14.6µM*
CNC(=O)c1ccccc1NC(=O)c1cccc(S(=O)(=O)N2CCC(C)CC2)c1,-11.0%,-9.2%,i,i,-21.4%,?
CC1CCc2cccc3c2N1c1cc(C#N)c(C#N)cc1O3 (centres undefined),-1.3%,9.7%[9.24 µM],7.31µM*,?,-8.5%,?
CC(C)c1ccc2c(c1)C1(NN=C(c3ccccc3)S1)C(=O)N2 (centres undefined),?,25.9µM*,?,?,-14.4%,i
O=C(NC1CCCCCC1)C1c2ccccc2C(=O)N1Cc1ccco1 (centres undefined),9.4%,5.7%,i,i,-8.0%,20.6µM*
COC(=O)c1ccc(/C=C2/SC(=S)N(CCCC(=O)Nc3ccc(O)cc3)C2=O)cc1,-7.1%,-9.3%,?,i,1.5%,i
CCN(CC)c1ccc(NC(=O)c2ccccc2F)cc1,16.4µM*,?,16.4µM*,i,19.1%,?
COc1cc(C(=O)Nc2cccc(C)n2)ccc1OCC(=O)N1CCOCC1,6.6%,-3.1%,i,i,-0.1%,i
c1cncc(OC2CCN(Cc3ccc4c(c3)CN(Cc3ccc5c(c3)CCO5)CCO4)CC2)c1,·,·,·,i,·,·
C(=C\c1ccccc1)/CSc1nnc(-c2ccccc2)n1Cc1ccco1,7.08µM*,7.08µM*,i,i,-7.7%,18.4µM*
CCOC(=O)c1c(NC(=O)c2cc(-c3ccc(Cl)s3)nc3ccccc23)sc(C(N)=O)c1C,1.4%,9.2%,?,?,?,i
COc1ccccc1C1=NC(c2ccc(F)cc2)N=C1C (centres undefined),-12.1%,-9.1%,18.4µM*,i,1.6%,?
Nc1nc2c(s1)CCc1ccccc1-2,0.4%,0.8%,i,i,2.3%,?
CCNC1=C(Cl)C(=O)c2ccccc2C1=O,?,?,?,i,-22.6%,?
O=C(NCCN1CCOCC1)c1cc(-c2cccs2)on1,?,?,i,i,2.1%,16.4µM*
COc1cccc(-c2cc3nc(NCCN4CCCC4)n(C)c(=O)c3s2)c1,?,?,i,i,-20.7%,i
COc1ccc(NC(=O)CSc2ncc3c(n2)-c2cc(Cl)ccc2N(Cc2ccccc2F)S3(=O)=O)cc1,·,·,i,i,-2.3%,i
CCCCc1cc2c(c(NC(=O)CC)n1)c(=O)oc1ccccc12,1.1%,-9.7%,i,i,12.6%,16.4µM*
